The values that follow come from PubChem BioAssay AID425 (Sanford-Burnham Center for Chemical Genomics, 2006).

Where “and” joins values, the source holds several entries; their conditions need not be identical. Equal values may be shown once. Hit rate of the full screen: of about 110,000 compounds, about 190 (0.17%) were called active. This is one part of a sample in which actives are shown more often than they occur. Rule as the data show it: active = inhibition above about 50%; inactive = the rest. Potency and affinity values are given separately. Some compounds were tested as several samples or in several runs, with calls that do not always agree.

The target of the assay is Dual specificity protein phosphatase 6 (Rattus norvegicus) (UniProt Q64346). The assay is described as follows: MKP-3 phosphatase inhibitors, primary screen, biochemical, rat enzyme, in vitro (AID 425).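 Also: plate controls were vehicle for no effect and reference inhibitor for full effect.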 The conditions noted are these: recombinant MKP-3 phosphatase activity, fluorescence; at 20 µM; stronger effect = higher value.
Chain of Dual specificity protein phosphatase 6 (Rattus norvegicus) (Q64346 whole entry, looked up): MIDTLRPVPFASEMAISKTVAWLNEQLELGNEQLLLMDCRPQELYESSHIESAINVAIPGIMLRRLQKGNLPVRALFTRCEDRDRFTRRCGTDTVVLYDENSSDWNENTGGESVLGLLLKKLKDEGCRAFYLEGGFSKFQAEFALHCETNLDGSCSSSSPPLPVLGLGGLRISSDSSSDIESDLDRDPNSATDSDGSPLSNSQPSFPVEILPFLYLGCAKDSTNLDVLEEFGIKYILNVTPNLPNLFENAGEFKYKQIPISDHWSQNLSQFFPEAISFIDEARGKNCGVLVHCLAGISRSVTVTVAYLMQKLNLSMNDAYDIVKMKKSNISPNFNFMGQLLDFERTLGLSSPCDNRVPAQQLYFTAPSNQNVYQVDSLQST
As for `CCOC(=O)C1=C(C)NC2=C(C(=O)CCC2)C1c1ccc(OCc2cccc(F)c2)c(OC)c1` (centres undefined), the inhibition (as a rule, the drop in the measured response relative to a control, in per cent) was 2.1% (inactive).
As for `COc1ccc(C(=O)NC(=S)Nc2ccc(I)cc2)cc1`, the figure is 1.2% (inactive); as for `Nc1cc(S(=O)(=O)O)cc2cccc(S(=O)(=O)O)c12`, -2% (inactive); as for `CCOc1ccc(Nc2ccc3noc4c3c2C(=O)c2ccccc2-4)cc1`, 3.7% (inactive).
To `FC(F)(F)c1ccc2nnc(-c3cccc(Cl)c3Cl)n2c1` belongs 5.1% (inactive).
To `Cc1ccc(C)c(S(=O)(=O)NCc2cccnc2)c1` belongs -4.3% (inactive).
With `Cc1ccc(C(=O)O)cc1-n1c(C)ccc1C`, the inhibition is 59% (active).
Consider `Oc1ccc(Br)cc1C=Nc1ccc(Cl)c2cccnc12`, for which the inhibition is 14.2% (inactive).
For the compound `CC(Cc1ccccc1)N=Cc1c(O)[nH]c2ccccc12` (centres undefined), the inhibition was 3.3% (inactive).
As for `COC(=O)c1ccccc1OCc1cccc(C)n1`, the figure is -5.5% (inactive); as for `CCc1c(C)c2ccc(OCc3ccccc3)c(C)c2oc1=O`, 3.5% (inactive).
In the case of `COc1cccc(N2C(=O)/C(=C/c3ccccc3[N+](=O)[O-])SC2=S)c1`, the inhibition is 3% (inactive).
Take `COc1ccc(/C=C/C(=O)NC(=S)Nc2ccc(S(=O)(=O)N=C(N)N)cc2)cc1`: the inhibition is -1.1% (inactive).
As for `O=C(c1ccc(N2CCN(C(=O)c3ccccc3F)CC2)cc1)c1cccc(F)c1`, the figure is 4.1% (inactive); as for `CCN1CCN(CCCNC(=O)Cn2cc3c(n2)CCCC3)CC1`, -12% (inactive).
To `O=S(=O)(O)c1cccc2c(N=Cc3cc(Cl)cc(Cl)c3O)cccc12` belongs 0.7% (inactive).
On to `COc1ccc2c(c1OC)CN(C)CCc1cc3c(cc1C(O)C2)OCO3` (centres undefined), for which the inhibition was -15.6% (inactive).
To `CN(c1ccc(C(=O)N2CCCCC2)cc1)S(=O)(=O)c1ccccc1` belongs 2.4% (inactive).
As for `Cc1nc(C)n(C)c(=O)c1-c1ccccc1`, the figure is -0.4% (inactive).
To `CCOCCOC(=O)c1cccc(NC(=O)/C=C/c2ccc(Cl)cc2Cl)c1` belongs 3.2% (inactive); to `CCC(C)(C)NC(=O)C1CCN(c2nc(C)cc(C)n2)CC1`, -18.2% (inactive); to `O=C1/C(=C/c2ccco2)N2CCC1CC2`, -0.8% (inactive).
As to `Cc1ccsc1C=Nc1ccc(O)cc1`, the inhibition is -7% (inactive).
To `O=C1c2cccnc2-c2ncccc21` belongs 6.6% (inactive); to `O=C(c1ncc[nH]1)c1ccccc1C(=O)N1CCOCC1`, 1.3% (inactive).
To `Cc1ccc2nc(NC(=O)c3ccccc3)sc2c1` belongs 1.9% (inactive); to `CCOC(=O)c1ccc2c(c1)C1C=CCC1C(c1ccc(Cl)cc1Cl)N2` (centres undefined), 3.3% (inactive); to `C=CCN1C(=O)/C(=C\c2ccc(-c3ccc([N+](=O)[O-])cc3)o2)C(=O)NC1=S`, 25.4% (inactive).
`O=C(CCCN1CCC(c2ccccc2)C1)c1ccc2c(c1)OCCO2` (centres undefined): the inhibition was -3.4% (inactive).
As for `O=[N+]([O-])c1cc(N=Cc2ccc(Br)s2)ccc1Cl`, the figure is 0.8% (inactive).
As for `Cc1ccc(C)n1Cc1ccc(C(=O)O)cc1`, the figure is 85.4% (active) and -2.3% (inactive); as for `O=C(CN1C(=O)/C(=C/c2ccccc2)SC1=S)Nc1cccc(Br)c1`, 2.3% (inactive); as for `COc1cc(/C=C2\SC(=S)N(c3ccc(C)cc3C)C2=O)cc(Br)c1O`, -2.7% (inactive).
To `O=C(c1ccc(S(=O)(=O)NCC2CCCO2)cc1)N1CCc2ccccc21` (centres undefined) belongs 8.3% (inactive); to `COc1cc(/C=N/Nc2nncc(=O)[nH]2)ccc1O`, -0.1% (inactive); to `CCOc1ccc2nc(SC3CC(=O)N(c4ccccc4C)C3=O)sc2c1` (centres undefined), 0.7% (inactive).
Consider `C=CCN1C(=O)/C(=C\c2ccc([N+](=O)[O-])o2)C(=O)NC1=S`, for which the inhibition was 95.8% (active).
Consider `COc1ccc([N+](=O)[O-])cc1NC(=O)c1ccc(N(C)C)cc1`, for which the inhibition was 1.4% (inactive).
As for `O=C1NC(=O)N(c2ccccc2)C(=O)/C1=C\c1cccn1-c1cccc([N+](=O)[O-])c1`, the figure is 4.5% (inactive).
To `O=[N+]([O-])c1ccc(C=Nc2ccc(Oc3ccccc3)cc2)s1` belongs 0.3% (inactive); to `O=C(CCCn1c(=O)c2sccc2n(Cc2ccc(F)cc2)c1=O)NCc1ccco1`, -8.3% (inactive); to `O=C1NC(=O)/C(=C/c2ccccc2[N+](=O)[O-])S1`, 79.4% (active).
To `COC(=O)c1cc(C(=O)NC2CCCCCC2)cc([N+](=O)[O-])c1` belongs -3.5% (inactive); to `COc1cc(NC(=O)c2cc3nc(-c4ccccc4)cc(C)n3n2)c(OC)cc1Cl`, 10.6% (inactive); to `O=C(O)C1Nc2c(cccc2[N+](=O)[O-])C2C=CCC12` (centres undefined), 79% (active).
Take `O=c1oc2cc(O)c([N+](=O)[O-])cc2cc1-c1csc(-c2cc3ccccc3oc2=O)n1`: the inhibition was 85.1% (active).
As for `O=C(Cn1c(O)c(N=NC(=O)c2ccc([N+](=O)[O-])cc2)c2ccccc21)Nc1ccccc1`, the figure is 0.9% (inactive); as for `CCOc1cc(C(=O)Nc2ccc(Br)cc2F)cc(OCC)c1OCC`, 5.8% (inactive); as for `O=C1NC(=O)/C(=C\c2cc3c(cc2[N+](=O)[O-])OCO3)S1`, 122% (active).
As for `COc1ccccc1/C=C1\SC(=S)N(Cc2ccco2)C1=O`, the figure is 0.9% (inactive).
`O=C1CC(c2ccccc2)CC2=C1C(c1cccnc1)Nc1ccc(C(=O)c3ccccc3)cc1N2` (centres undefined): the inhibition is 8.5% (inactive).
As for `CCn1c(/N=C/c2c[nH]c3ccccc23)nc2ccccc21`, the figure is -7.4% (inactive); as for `CN(C)C1=C/C(=N/S(=O)(=O)c2ccccc2)c2ccccc2C1=O`, 13.9% (inactive).
To `Cc1nonc1NC1(O)C(=O)c2ccccc2C1=O` belongs 106% (active); to `COc1ccc(N(CC(=O)NCC2CCCO2)S(=O)(=O)c2c(C)noc2C)cc1` (centres undefined), -8.1% (inactive).
Consider `CCOc1ccc2noc3c2c1C(=O)c1ccccc1-3`, for which the inhibition is 45.7% (inactive) and 44.7% (inactive).
To `O=C1NC(=S)S/C1=C\c1ccccc1[N+](=O)[O-]` belongs 122% (active); to `CN(C)CCCNC(=O)c1ccc(F)cc1`, -0.5% (inactive).
On to `Cc1ccc(C(=O)O)cc1N1C(=O)c2ccccc2C1=O`, for which the inhibition is -1.1% (inactive).
